Laboratory results taken from PubChem BioAssay.
Results filed as inconclusive are left out. Calls of active or inactive are those of the source. The limit is not given here; nearly all actives have IC50 up to about 30 µM.

test: SU-DIPG-XXV glioma cell viability, MIPE5.0 library, qHTS (AID 1347068);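 as to IC50: cells exposed to compound for 48 hours before viability readout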

| SMILES | outcome | IC50 |
| --- | --- | --- |
| CC(C)n1c(=O)cc(N[C@@H](C)c2ccccc2)[nH]c1=O | inactive | – |
| c1ccc(CNCc2ccc(CN3CCCNCCNCCCNCC3)cc2)nc1 | inactive | – |
| Cc1ccc(S(=O)(=O)Nc2cc(C(F)(F)F)ccc2C(=O)Nc2nc(-c3ccccc3)cs2)cc1 | – | 4.68 µM (active) |
| N#Cc1ccc(-c2c(-c3ncn[nH]3)sc(N3CCOCC3)c2C#N)c(F)c1 | – | 4.68 µM (active) |
| CN(C)N(C)C(=O)[C@@]1(Cc2ccccc2)CCCN(C(=O)[C@@H](Cc2c[nH]c3ccccc23)NC(=O)C(C)(C)N)C1 | inactive | – |
| O=C(Cc1cccc(OC(F)(F)F)c1)Nc1ccc(CCCCc2nnc(NC(=O)Cc3ccccn3)s2)nn1 | inactive | – |
